According to PubChem BioAssay:
Active and inactive are the calls of the source.

Tests used:
Albumin (Bos taurus) = Albumin (Bos taurus) (UniProt P02769); experiment: compounds binding labelled BSA control protein – biochemical, small-molecule microarray, Alexa647 label, 635/667 nm fluorescence, artefact control for SMM control protein annotation, profiling panel (AID 1118); conditions: BSA-A647 binding, fluorescence 635 nm, higher = more signal;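 note: score merges 667 nm emission intensity and signal-to-noise per printed compound spot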
Albumin (Bos taurus), sequence (P02769 whole entry, looked up): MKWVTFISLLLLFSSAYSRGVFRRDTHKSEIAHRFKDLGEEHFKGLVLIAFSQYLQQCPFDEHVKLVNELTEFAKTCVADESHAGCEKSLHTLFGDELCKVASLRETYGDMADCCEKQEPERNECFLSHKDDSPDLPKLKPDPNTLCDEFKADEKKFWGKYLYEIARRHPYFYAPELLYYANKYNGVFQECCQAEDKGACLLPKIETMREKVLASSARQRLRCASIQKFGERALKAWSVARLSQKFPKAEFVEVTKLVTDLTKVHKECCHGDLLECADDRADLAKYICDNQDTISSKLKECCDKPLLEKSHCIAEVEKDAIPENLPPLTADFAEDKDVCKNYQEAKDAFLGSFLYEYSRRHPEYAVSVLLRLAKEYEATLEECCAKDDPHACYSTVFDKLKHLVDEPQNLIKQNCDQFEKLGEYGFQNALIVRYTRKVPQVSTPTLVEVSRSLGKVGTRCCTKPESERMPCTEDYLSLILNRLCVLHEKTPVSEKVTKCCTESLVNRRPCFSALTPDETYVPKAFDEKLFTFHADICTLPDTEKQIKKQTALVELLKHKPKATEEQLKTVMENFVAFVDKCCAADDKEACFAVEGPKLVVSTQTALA

[1] = probe aXIP binding to arrayed compounds – biochemical, NeuroSMM set, 635/667 nm fluorescence, primary screen (AID 1119); conditions: small-molecule microarray, higher = more signal, called active from +8 up or from −8 down;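 note: probe is the protein aXip251-270 applied at 1 µg/mL to compound-printed slides; binding of probe to printed compounds measured as 667 nm fluorescence plus signal to noise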
[2] = probe aNOTCH3 binding on compound microarray – biochemical, small-molecule microarray, 635/667 nm fluorescence, primary screen (AID 1120); conditions: higher = more signal;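 note: probe is a biotin-tagged antibody raised against NOTCH3 rather than NOTCH3 protein; score merges spot fluorescence near 667 nm with spot signal to noise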
[3] = probe aNOTCH2 binding on compound microarray – biochemical, small-molecule microarray, 635/667 nm fluorescence, primary screen (AID 1121); conditions: higher = more signal;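 note: score merges feature fluorescence read at 667 nm with its signal to noise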
[4] = molecular target: Carbonic anhydrase 2 (Homo sapiens) (UniProt P00918); experiment: compounds binding carbonic anhydrase 2 – biochemical, small-molecule microarray, Alexa647-labelled CAII, profiling panel (AID 1122); conditions: CAII-A647 binding fluorescence, higher = more signal
[5] = COS7 lysate on small-molecule microarray, probe aHis, 635 nm (AID 1123); conditions: COS7 cell lysate, fluorescence, higher = more signal;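 note: z-score combines 667nm fluorescence intensity with signal-to-noise per printed compound spot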
[6] = probe aLAP1 signal on lysate-treated microarray – cell lysate, small-molecule microarray, COS7 lysate, primary screen (AID 1124); conditions: probe aLAP1, fluorescence, higher = more signal;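 note: lysate comes from COS7 cells expressing LAP1 and is applied at 0.3 µg/mL; score merges spot fluorescence near 667 nm with signal-to-noise over triplicate slides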
Sam68 (KHDRBS1) = experiment: compounds binding KHDRBS1 protein – biochemical, small-molecule microarray, 635 nm fluorescence, primary screen (AID 1125); conditions: higher = more signal;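 note: score merges 667 nm channel intensity with signal to noise over triplicate slides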
[7] = system: Chordin-like protein 2 (CHRDL2); experiment: compounds binding chordin-like 2 – biochemical, small-molecule microarray, 635 nm fluorescence, primary screen (AID 1126); conditions: fluorescence 635 nm, higher = more signal;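 note: printed compound slides probed with Chrdl2 protein at 4 µg/mL for 1 h at 4 C; score merges 667 nm emission intensity with signal to noise over three replicate slides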
[8] = molecular target: Concanavalin-A (Canavalia ensiformis) (UniProt P02866); experiment: compounds binding concanavalin A lectin – biochemical, small-molecule microarray, Alexa647 label, 635 nm, artefact control for SMM control protein annotation, primary screen (AID 1127); conditions: ConA-A647 binding fluorescence, higher = more signal;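 note: z combines 667 nm emission intensity with signal-to-noise across three replicate slides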
Concanavalin-A (Canavalia ensiformis), sequence (P02866 whole entry, looked up): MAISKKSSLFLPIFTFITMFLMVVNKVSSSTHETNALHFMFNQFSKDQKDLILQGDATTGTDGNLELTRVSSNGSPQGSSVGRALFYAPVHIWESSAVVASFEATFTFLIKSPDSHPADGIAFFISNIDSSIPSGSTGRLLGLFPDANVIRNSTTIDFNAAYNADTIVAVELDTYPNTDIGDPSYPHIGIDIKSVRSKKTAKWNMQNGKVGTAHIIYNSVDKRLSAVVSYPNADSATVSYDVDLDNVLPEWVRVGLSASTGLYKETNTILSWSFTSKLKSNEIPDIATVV

[9] = compounds binding Alexa647 anti-His antibody – biochemical, small-molecule microarray, 635 nm fluorescence, artefact control for SMM control protein annotation, primary screen (AID 1128); conditions: higher = more signal;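 note: score merges feature fluorescence with signal-to-noise for each printed compound spot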
[10] = system: Human papillomavirus type 1a E7 protein (residues 1-88); experiment: HPV1a E7 small-molecule binders, primary screen, biochemical, small-molecule microarray, residues 1-88, 635 nm (AID 1129); conditions: small-molecule microarray binding, fluorescence 635 nm; higher = more signal
[11] = molecular target: Focal adhesion kinase 1 (Homo sapiens) (UniProt Q05397); experiment: PTK2 protein binding on printed compound slides – biochemical, small-molecule microarray, 635/667 nm fluorescence, BSA, DTT, primary screen (AID 1130); conditions: 635 nm fluorescence, higher = more signal;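 note: composite of spot emission at 667 nm and signal to noise over triplicate slides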
Focal adhesion kinase 1 (Homo sapiens), sequence (Q05397 whole entry, looked up): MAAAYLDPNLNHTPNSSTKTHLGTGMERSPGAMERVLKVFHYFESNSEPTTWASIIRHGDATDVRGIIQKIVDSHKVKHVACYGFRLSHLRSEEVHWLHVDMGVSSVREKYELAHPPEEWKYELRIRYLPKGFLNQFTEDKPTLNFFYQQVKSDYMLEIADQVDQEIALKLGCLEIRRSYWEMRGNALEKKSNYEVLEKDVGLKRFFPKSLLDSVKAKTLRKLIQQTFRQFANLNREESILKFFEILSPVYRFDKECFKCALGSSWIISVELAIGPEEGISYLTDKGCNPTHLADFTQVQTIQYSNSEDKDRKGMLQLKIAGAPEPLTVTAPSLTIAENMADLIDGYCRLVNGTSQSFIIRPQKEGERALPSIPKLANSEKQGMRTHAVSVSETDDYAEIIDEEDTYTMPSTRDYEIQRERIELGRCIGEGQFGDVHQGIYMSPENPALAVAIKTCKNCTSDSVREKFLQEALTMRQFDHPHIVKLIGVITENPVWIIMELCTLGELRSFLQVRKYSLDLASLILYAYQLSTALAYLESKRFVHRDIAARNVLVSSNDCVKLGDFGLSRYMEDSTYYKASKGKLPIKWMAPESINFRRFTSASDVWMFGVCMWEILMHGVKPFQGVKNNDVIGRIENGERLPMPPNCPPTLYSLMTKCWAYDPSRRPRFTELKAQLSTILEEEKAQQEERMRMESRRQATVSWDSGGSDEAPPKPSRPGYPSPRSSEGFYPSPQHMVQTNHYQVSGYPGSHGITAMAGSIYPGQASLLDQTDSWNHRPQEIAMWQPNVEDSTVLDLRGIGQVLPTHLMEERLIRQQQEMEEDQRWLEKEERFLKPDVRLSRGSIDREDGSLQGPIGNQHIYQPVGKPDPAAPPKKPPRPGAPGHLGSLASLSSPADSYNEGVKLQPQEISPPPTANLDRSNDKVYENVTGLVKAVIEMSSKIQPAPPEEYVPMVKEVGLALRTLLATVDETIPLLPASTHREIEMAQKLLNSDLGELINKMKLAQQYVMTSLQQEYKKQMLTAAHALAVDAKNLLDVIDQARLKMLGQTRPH

[12] = system: Fibrinogen (Alexa647-labelled); experiment: Alexa647-fibrinogen binding to printed small molecules – biochemical, small-molecule microarray, 635/667 nm fluorescence, artefact control for SMM control-protein annotation, profiling panel (AID 1131); conditions: fibrinogen-A647 binding fluorescence, higher = more signal;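 note: z-score merges 667 nm fluorescence with per-spot signal-to-noise over triplicate slides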
[13] = molecular target: Follistatin (Homo sapiens) (UniProt P19883); experiment: FST protein binding to printed compounds – biochemical, small-molecule microarray, 635/667 nm fluorescence, primary screen (AID 1132); conditions: 635 nm fluorescence, higher = more signal
Follistatin (Homo sapiens), sequence (P19883 whole entry, looked up): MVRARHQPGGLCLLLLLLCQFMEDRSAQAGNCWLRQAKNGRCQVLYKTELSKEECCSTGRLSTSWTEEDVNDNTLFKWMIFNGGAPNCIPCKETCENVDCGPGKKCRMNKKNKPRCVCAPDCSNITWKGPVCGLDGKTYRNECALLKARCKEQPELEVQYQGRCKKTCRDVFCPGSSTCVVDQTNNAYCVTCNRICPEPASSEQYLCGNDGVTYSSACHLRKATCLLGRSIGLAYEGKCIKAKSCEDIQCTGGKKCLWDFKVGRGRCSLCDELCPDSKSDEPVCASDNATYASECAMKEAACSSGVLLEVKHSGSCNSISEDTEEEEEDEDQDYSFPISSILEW

[14] = molecular target: Fibroblast growth factor 2 (Homo sapiens) (UniProt P09038); experiment: basic fibroblast growth factor binding to printed compounds – biochemical, small-molecule microarray, 635/667 nm fluorescence, primary screen (AID 1133); conditions: FGF2, fluorescence 635/667, higher = more signal
Fibroblast growth factor 2 (Homo sapiens), sequence (P09038 whole entry, looked up): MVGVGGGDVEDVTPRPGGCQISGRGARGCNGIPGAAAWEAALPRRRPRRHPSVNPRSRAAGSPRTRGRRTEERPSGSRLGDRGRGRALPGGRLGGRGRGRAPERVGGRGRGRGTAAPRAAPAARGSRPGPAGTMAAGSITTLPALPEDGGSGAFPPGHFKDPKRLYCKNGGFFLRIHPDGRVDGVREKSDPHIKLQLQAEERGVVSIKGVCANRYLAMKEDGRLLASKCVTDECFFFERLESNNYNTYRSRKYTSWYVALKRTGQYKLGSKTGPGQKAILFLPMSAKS

[15] = JC-1 mitochondrial potential readout, lung cancer cells – cell-based, A549, JC-1 fluorescence, basal, 24 h, 100 nL, profiling panel (AID 1138); conditions: higher = more signal;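 note: A549 lung adenocarcinoma cells under basal conditions with no added stimulus; test concentration not given here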
Lefty1 = Lefty1 protein binding to printed compounds – biochemical, small-molecule microarray, 635/667 nm fluorescence, primary screen (AID 1139); conditions: fluorescence 635/667, higher = more signal
[16] = system: wheat germ agglutinin (Triticum aestivum), Alexa647-labelled; experiment: Alexa647-WGA lectin binding to printed small molecules – biochemical, small-molecule microarray, 635/667 nm fluorescence, artefact control for SMM control-protein annotation, profiling panel (AID 1140); conditions: WGA-A647 binding, 635 nm fluorescence, higher = more signal;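 note: score merges 667 nm feature emission with signal to noise over triplicate slides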
[17] = molecular target: Luciferin 4-monooxygenase (Photinus pyralis) (UniProt P08659); experiment: inhibition of purified Photinus pyralis luciferase – biochemical, luminescence, purified enzyme, 2006 set, primary screen (AID 1141); conditions: purified firefly luciferase, SteadyGlo luminescence, 30 min; higher = more signal, called active from +8 up or from −8 down;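 note: cell-free assay with purified firefly luciferase at 100 ng per well in PBS; test concentration not given here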
Luciferin 4-monooxygenase (Photinus pyralis), sequence (P08659 whole entry, looked up): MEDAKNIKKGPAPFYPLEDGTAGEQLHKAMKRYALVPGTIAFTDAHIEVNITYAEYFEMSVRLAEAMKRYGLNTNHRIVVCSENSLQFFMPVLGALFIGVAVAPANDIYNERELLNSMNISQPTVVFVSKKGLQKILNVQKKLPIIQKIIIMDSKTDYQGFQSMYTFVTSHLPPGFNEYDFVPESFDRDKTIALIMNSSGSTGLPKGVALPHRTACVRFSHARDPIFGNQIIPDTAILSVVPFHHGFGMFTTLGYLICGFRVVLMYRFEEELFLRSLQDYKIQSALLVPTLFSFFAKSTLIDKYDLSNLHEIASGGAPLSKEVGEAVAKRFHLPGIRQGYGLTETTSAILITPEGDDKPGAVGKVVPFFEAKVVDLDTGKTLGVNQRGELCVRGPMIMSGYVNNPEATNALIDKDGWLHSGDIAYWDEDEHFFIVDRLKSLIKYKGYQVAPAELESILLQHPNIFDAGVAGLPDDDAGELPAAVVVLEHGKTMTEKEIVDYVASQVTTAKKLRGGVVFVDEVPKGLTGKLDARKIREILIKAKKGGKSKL

| Compound | composite z-score (Albumin (Bos taurus)) | composite Z-score [1] | composite z-score [2] | composite z-score [3] | composite z-score [4] | composite z-score [5] | composite z-score [6] | composite z-score (Sam68 (KHDRBS1)) | composite z-score [7] | composite z-score [8] | composite z-score [9] | composite z-score [10] | composite z-score [11] | composite z-score [12] | composite z-score [13] | composite z-score [14] | z-score [15] | composite z-score (Lefty1) | composite z-score [16] | z-score [17] |
| --- | --- | --- | --- | --- | --- | --- | --- | --- | --- | --- | --- | --- | --- | --- | --- | --- | --- | --- | --- | --- |
| O=C1O[C@H](c2ccccc2)[C@H](c2ccccc2)N2[C@H]1[C@@H](C(=O)Nc1nc3ccccc3s1)[C@]1(C(=O)Nc3ccc(C#CCCO)cc31)[C@H]2c1ccc(O)cc1 | 0.497 | -0.0959 (inactive) | 0.199 | -0.156 | 0.5 | 1.75 | 0.278 | 1.02 | 0.172 | 1.16 | 0.917 | 1.18 | 0.306 | 0.982 | 1.26 | 0.585 | -2.34 | 1.23 | 1.1 | 0.198 (inactive) |
| COCCOC(=O)N1C(=O)[C@@]2(c3cc(C#CCCO)ccc31)[C@H](c1ccccc1OCCO)N1[C@H](c3ccccc3)[C@H](c3ccccc3)OC(=O)[C@H]1[C@@H]2C(=O)Nc1nc2ccccc2s1 | 0.802 | 0.048 (inactive) | 0.108 | -0.0352 | 0.729 | 2.02 | 0.967 | 1.29 | 0.0314 | 1.09 | 2.09 | 1.2 | 0.771 | 0.733 | 1.07 | 0.957 | -2.27 | 0.932 | 1.24 | -0.499 (inactive) |
| COc1ccc([Si](C)(C)[C@H]2[C@H](CC(=O)N(CCO)Cc3ccccc3)O[C@@]3(C(=O)N(Cc4cccc(N5CCOC5=O)c4)c4ccccc43)[C@@H]2C)cc1 | -0.255 | 0.897 (inactive) | -0.0288 | -0.104 | 0.591 | 1.1 | 0.735 | 1.3 | 0.623 | 0.995 | 1.65 | 0.922 | 0.647 | 0.206 | 1.06 | 0.494 | -0.791 | 0.857 | 0.321 | 0.271 (inactive) |
| COC(=O)C(CC#Cc1ccc2c(c1)[C@]1(C(=O)N2)[C@H](c2ccccc2OCCO)N2[C@H](c3ccccc3)[C@H](c3ccccc3)OC(=O)[C@H]2[C@@H]1C(=O)NC[C@H](O)c1ccccc1)C(=O)OC | 0.42 | 0.231 (inactive) | -0.19 | 0.0537 | 0.544 | 1.83 | 0.445 | 0.947 | 0.285 | 1.12 | 1.42 | 1.23 | 3.08 | 0.427 | 0.597 | 1.06 | -0.789 | 0.697 | 1.14 | -0.832 (inactive) |
| COc1cc(OC)c(C(O)C2C=CC3C(=O)N(C)C(=O)C3N2NC(=O)OC(C)(C)C)cc1Br (stereo not given) | 0.881 | 0.182 (inactive) | 0.398 | 0.354 | 0.584 | 3.05 | 0.91 | 1.3 | -0.251 | 1.09 | 0.476 | 1.29 | 0.776 | 1.03 | 1.25 | 0.128 | -0.942 | 0.42 | 1.23 | -0.996 (inactive) |
| C=C(COC)/C(=C/C[C@H](OC(=O)c1ccncc1)c1ccccc1OCCO)c1cnc2ccccc2c1 | 0.609 | 0.431 (inactive) | 0.0964 | -0.102 | 0.881 | 2.07 | 0.118 | 1.29 | 0.951 | 1.03 | 0.717 | 1.23 | 0.241 | 1.01 | 1.4 | 1.35 | 0.662 | 1.5 | 1.04 | -0.212 (inactive) |
| CC(CO)N1C(=O)[C@@H]2[C@H]3C(=O)OCC=C[C@H]3OC23C=CCN(C(C)(C)C)C(=O)[C@@H]13 (stereo not given in full) | -0.0964 | 1.03 (inactive) | -0.242 | -0.125 | 0.852 | -0.856 | -0.604 | -1.05 | -0.508 | 0.251 | -1.15 | -0.833 | -0.367 | -0.591 | -0.187 | -0.0701 | -0.28 | -0.114 | -0.104 | -0.069 (inactive) |
| [N-]=[N+]=NCc1ccccc1[C@H]1OC(c2ccc(OCCCO)cc2)=N[C@@]1(CCS(=O)(=O)c1ccccc1)C(=O)NCC(O)CO (stereo not given in full) | 0.567 | 0.652 (inactive) | 0.11 | 0.0697 | 0.736 | 3.48 | 1.04 | 1.06 | -0.0485 | 0.939 | 2.5 | 1.26 | 1.33 | 1.01 | 1.36 | 0.877 | -1.22 | -0.385 | 0.983 | -0.986 (inactive) |
| O=C(NCc1ccccc1)[C@@H]1c2ccccc2C(=O)N(Cc2ccccc2C(F)(F)F)[C@H]1c1ccc(CO)cc1 | -0.0228 | -0.683 (inactive) | -0.232 | -0.13 | 0.759 | 0.829 | 2.63 | 0.227 | -1.2 | 0.612 | -0.782 | 0.334 | 0.0179 | -0.709 | 0.592 | -0.133 | 1.86 | -0.324 | 0.32 | -0.745 (inactive) |
| CCCC[C@@H]1C[C@H]1[C@@H](NC(=O)c1cccs1)c1ccc(C(F)(F)F)cc1 | -0.999 | -0.496 (inactive) | 0.0026 | -0.0859 | -0.195 | -0.559 | 0.0126 | -0.154 | 0.149 | -0.162 | 0.904 | -0.654 | -0.0276 | -0.364 | 0.301 | -0.38 | 0.503 | 0.222 | -0.945 | 1.2 (inactive) |
| COCCOC(=O)N1C(=O)[C@@]2(c3cc(C#CC4=CCCCC4)ccc31)[C@H](C(=O)N1CCCCCCC1)[C@H]1C(=O)O[C@H](c3ccccc3)[C@H](c3ccccc3)N1[C@@H]2c1ccc(O)cc1 | 0.25 | 0.0769 (inactive) | 0.183 | 0.103 | 0.334 | 2.17 | 0.147 | 1.25 | 0.277 | 0.622 | -0.014 | 1.13 | 0.701 | -0.0414 | 1.12 | 0.446 | 0.5 | 0.486 | 0.436 | -5.8 (inactive) |
